# In PubChem BioAssay:
# Results filed as inconclusive are left out. The source made the active and inactive calls. Unless noted, cut-off not given; nearly all actives show AC50 up to about 26 µM.
# Tests used:
# [1] = growth inhibition of DIPG glioma cells, dose response, cell-based, SU-DIPG-XVII, MIPE5.0, CellTiter-Glo, qHTS (AID 1347060); conditions: SU-DIPG-XVII viability, CellTiter-Glo ATP luminescence;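 on AC50: cells exposed to compound for 48 hours before viability readout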
# [2] = growth inhibition of DIPG glioma cells, dose response, cell-based, SU-DIPG-XIII, MIPE5.0, CellTiter-Glo, qHTS (AID 1347064; cut-off not given, nearly all actives have AC50 up to about 23 µM;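 on AC50: cells exposed to compound for 48 hours before the viability read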); conditions: SU-DIPG-XIII viability, CellTiter-Glo ATP luminescence
# [3] = viability loss in pontine glioma line – cell-based, SU-DIPG-XXV, MIPE5.0, CellTiter-Glo, qHTS, dose response (AID 1347065); conditions: CellTiter-Glo ATP luminescence;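 further: cells exposed to compound for 48 hours before ATP readout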
# [4] = SU-DIPG-XXV glioma cell viability, MIPE5.0 library, qHTS (AID 1347068; cut-off not given, nearly all actives have IC50 up to about 30 µM;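 on IC50: cells exposed to compound for 48 hours before viability readout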)
# [5] = JHH-DIPG-1 glioma cell viability, MIPE5.0 library, CellTiter-Glo luminescence, qHTS (AID 1347067); conditions: JHH-DIPG-1 glioma viability, CellTiter-Glo ATP luminescence;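 further: cells exposed to compound for 48 hours before readout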
# [6] = sensitizers of A549 cells to miR-34 induction, primary screen, imaging, A549 dox-inducible miR-34, nuclei and caspase counts (AID 1347080;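 active means compounds whose cell count with miR-34 switched on is under 0.7 times the count with it off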); conditions: A549 miR-34 inducible, Hoechst nuclei count, 48 h
# [7] = survival rescue of mitochondrial mutant cells in low glucose, primary screen, MELAS cybrids, Rieske KO mouse fibroblasts, CellTiter-Glo (AID 1508586;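 active means mean z-score across replicates of 1.96 or higher in either the MELAS or the Rieske mutant cell line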;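 further: z relative to plate mean and SD of compound and empty wells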)
# [8] = liver-stage malaria parasite growth inhibition, primary screen, cell-based, HepG2, luciferase luminescence, HepG2 viability (AID 624349; in the data active means parasite load remaining mostly below about 12%, no sharp cut-off; inactive means mostly above about 10%;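 further: 100% = mean of DMSO negative control wells on the same plate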); conditions: P. berghei liver stage in HepG2, luciferase luminescence, concentration not given here; parasite load remaining: stronger effect = lower value; viability: measured here: HepG2 viability without parasites
# [9] = viability rescue of complex I mutant cybrids, primary screen, cell-based, galactose medium, ATP luminescence (AID 1645843;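 active means z-score of at least 1.8 in each of two replicates, scored against plate mean and spread of sample wells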;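 further: positive z means more ATP and so rescue of galactose-driven cybrid death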); conditions: complex I mutant cybrid cells, 72 h, stronger effect = higher value
# [10] = stronger effect = lower value, cell number ratio, induced over uninduced
# [11] = measured here: relative caspase fold change +Dox/-Dox
# [12] = measured here: total cells with miR-34 induction, stronger effect = lower value
# [13] = measured here: total cells without miR-34 induction
# [14] = MELAS cybrid survival, CellTiter-Glo 48 h, stronger effect = higher value
# [15] = Rieske KO mouse fibroblast survival, CellTiter-Glo 72 h
structure (smiles),measurement,setting,value
Cc1ncc(Cl)cc1NCc1ccc(C(=O)NC(CC2CCCC2)C(=O)NC2CC2)s1 (stereo unspecified),outcome,[1],inactive
same,outcome,[2],inactive
same,outcome,[3],inactive
same,outcome,[4],inactive
C[C@@H](c1ccc2nccn2c1)n1nnc2ncc(-c3cnn(C)c3)nc21,outcome,[1],inactive
same,outcome,[2],inactive
same,outcome,[3],inactive
same,outcome,[4],inactive
OC[C@H]1O[C@@H](S[C@@H]2O[C@H](CO)[C@H](O)[C@H](n3cc(-c4cccc(F)c4)nn3)[C@H]2O)[C@H](O)[C@@H](n2cc(-c3cccc(F)c3)nn2)[C@H]1O,outcome,[1],inactive
same,outcome,[2],inactive
same,outcome,[3],inactive
same,outcome,[4],inactive
Cc1c(NC(=O)OCC2COCCN2)cn2ncnc(Nc3ccc4c(cnn4Cc4cccc(F)c4)c3)c12 (stereo unspecified),AC50,[1],18.6 µM (active)
same,AC50,[2],23.5 µM (active)
same,AC50,[3],23.5 µM (active)
same,AC50,[5],20.9 µM (active)
same,fold change,[6]; [10],1.04 (inactive)
same,fold change,[6]; [11],0.875
same,cell count,[6]; [12],4510
same,cell count,[6]; [13],4340
same,z-score,[7]; [14],-0.264 (inactive)
same,z-score,[7]; [15],0.355
CC(=O)N1CCC(Nc2cc(C(=O)NC[C@H](O)CN3CCc4ccccc4C3)ncn2)CC1,outcome,[1],inactive
same,outcome,[2],inactive
same,outcome,[3],inactive
same,outcome,[4],inactive
CC(C)(O)c1coc(S(=O)(=O)NC(=O)Nc2c3c(cc4c2CCC4)CCC3)c1,outcome,[1],inactive
same,outcome,[2],inactive
same,outcome,[3],inactive
same,outcome,[4],inactive
C[C@@H](O)[C@@H]1NC(=O)[C@H](CCCCN)NC(=O)[C@@H](Cc2c[nH]c3ccccc23)NC(=O)[C@H](Cc2ccccc2)NC(=O)[C@@H](NC(=O)[C@H](N)Cc2ccccc2)CSSC[C@@H](C(=O)N[C@H](CO)[C@@H](C)O)NC1=O,parasite load remaining,[8],22.8% (inactive)
same,viability,[8],81.5%
same,outcome,[1],inactive
same,outcome,[2],inactive
same,outcome,[3],inactive
same,outcome,[5],inactive
same,fold change,[6]; [10],0.862 (inactive)
same,fold change,[6]; [11],0.995
same,cell count,[6]; [12],9290
same,cell count,[6]; [13],10800
same,z-score,[7]; [14],0.396 (inactive)
same,z-score,[7]; [15],-0.498
same,z-score,[9],0.6 (inactive)
Cc1ccc(Sc2ccccc2N2CCNCC2)c(C)c1,AC50,[1],11.8 µM (active)
same,AC50,[2],16.6 µM (active)
same,AC50,[3],10.5 µM (active)
same,AC50,[5],9.34 µM (active)
same,fold change,[6]; [10],0.93 (inactive)
same,fold change,[6]; [11],0.501
same,cell count,[6]; [12],4800
same,cell count,[6]; [13],5160
same,z-score,[7]; [14],-0.442 (inactive)
same,z-score,[7]; [15],-1.42
CCOC(=O)[C@@]1(CCCCCCOc2ccc(Cl)cc2)CO1,outcome,[1],inactive
same,outcome,[2],inactive
same,outcome,[3],inactive
same,outcome,[4],inactive
Cc1[nH]c2ccc(F)cc2c1-c1nc2c3cccnc3c3ncccc3c2[nH]1,AC50,[1],6.79 µM (active)
same,AC50,[2],1.35 µM (active)
same,AC50,[3],1.91 µM (active)
same,IC50,[4],2.7 µM (active)
